These results are taken from PubChem BioAssay (NCATS).

The target of test [1] is Protein phosphatase 1D (Homo sapiens) (UniProt O15297). The test is described as follows: RapidFire Mass Spectrometry qHTS Assay for Modulators of WT P53-Induced Phosphatase 1 (WIP1) (AID 1347424).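 Note: amount of dephosphorylated VEPPL-S-QETFS peptide product formed by WIP1; series mostly up to about 63 µM.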 The method in brief: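 10 nM WIP1 + cpd, 1 h RT; + 2 uM VEPPL-pS-QETFS, 5 min RT; stop 0.5% formic acid; labelled product standard 1 uM; RapidFire MS. Buffer 50 mM Tris pH 7.5, 30 mM MgCl2, 1 mM TCEP.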
Background: qHTS replaces the single test concentration by a dilution series.

For test [2] the target is unchanged. The test is described as follows: Rhodamine-PBP qHTS Assay for Modulators of WT P53-Induced Phosphatase 1 (WIP1) (AID 1347425). Summed up: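 The read-out is the change in Rhodamine-PBP fluorescence (f1 - f0, ex 525/em 598 nm) as Pi is released, read each minute for 11 min. Final reaction: 5 nM WIP1, 10 uM phosphopeptide VEPPL-pS-QETFS, 10 uM Rh-PBP, 50 mM Tris-HCl pH 7.5, 30 mM MgCl2. Compound was preincubated with enzyme for 1 hour at room temperature.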

A short description of test [3]: Primary qHTS for inhibitors of La Crosse Virus (LACV) - induced cell death in SH-SY5Y cells (AID 1508616).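 Note: top concentration of the series differs between compounds; higher means more rescue of cells from virus-induced death.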 The method in brief: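 Luminescent ATP readout (ATPLite 1step, 5 min room temperature) measured rescue from LACV-induced death after 6 days of infection at 0.01 MOI; normalized to infected DMSO wells and uninfected DMSO wells.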
Test [4] concerns the target Calcium and integrin-binding protein 1 (Homo sapiens) (UniProt Q99828). The test is described as follows: Primary qHTS for Identification of Calcium Integrin Binding Protein 1 (CIB1) Competitor (AID 1508620).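 Note: GST tagged CIB1 binding a fluorescein labelled alphaIIb integrin peptide tracer; top concentration of the series differs between compounds.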 Summed up:
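CIB1-GST (1 uM final) and compound incubated 15 min at room temperature before adding FITC-alphaIIb peptide tracer (100 nM final). Competition for binding read by fluorescence polarization (ex 480, em 540) after another 15 min at room temperature.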

The nature of test [5]: Primary qHTS for small molecule stabilizers of the endoplasmic reticulum resident proteome: Secreted ER Calcium Modulated Protein (SERCaMP) assay (AID 1508630). Summed up: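 GLuc-SERCaMP-expressing SH-SY5Y cells, pretreated 16 h with compound, are challenged with thapsigargin to empty ER calcium stores; after 4 h, coelenterazine is added directly to the medium and luminescence is imaged.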

Test [6] can be described thus: A High-Content qHTS Against Drug Library for the Identification of Small Molecules that Inhibit DYT1 Early Onset Primary Dystonia-Associated Cell Pathology (AID 1645839; calls by dose curve; note: series mostly up to about 46 µM). The method in brief: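 In this high-content image screen, delE TorsinA mislocalization in inducible Flp-In 293 cells is scored as %pathology, with cell count serving as the counterscreen. Compound exposure lasts 48 h under tetracycline induction in reduced-serum medium.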

The target of test [7] is Cytochrome P450 2D6 (Homo sapiens) (UniProt P10635). The test is described as follows: Cytochrome P450 family 2 subfamily D member 6 (CYP2D6) small molecule antagonists: luciferase biochemical (cell-free) qHTS assay (AID 1645840; active = well fitted curve in the direction sought with a large enough effect in the repeat runs; an effect the other way counts as inactive or inconclusive; note: nearly all actives have a fitted effect of over 55% in size; note: potency is the fitted concentration of half-maximal effect). Summed up:
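P450-Glo luminescent screen: recombinant CYP2D6 enzyme–proluciferin substrate mix preincubated with compound 10 min at room temperature, then NADPH regeneration added for 1 h at room temperature. Detection reagent added for 20 min; luciferin light read as relative luminescence units.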

Results filed as inconclusive are left out. Calls of active or inactive are those of the source. Unless noted, calls come from the whole dose curve; as a rule, active = well fitted curve in the direction sought with a large enough effect; inconclusive = small, poorly fitted or top-dose-only effect, or another doubt; inactive = no such curve, though single readings can be large; an effect the other way counts as inactive or inconclusive.

Protein phosphatase 1D (Homo sapiens), sequence (O15297 whole entry, looked up): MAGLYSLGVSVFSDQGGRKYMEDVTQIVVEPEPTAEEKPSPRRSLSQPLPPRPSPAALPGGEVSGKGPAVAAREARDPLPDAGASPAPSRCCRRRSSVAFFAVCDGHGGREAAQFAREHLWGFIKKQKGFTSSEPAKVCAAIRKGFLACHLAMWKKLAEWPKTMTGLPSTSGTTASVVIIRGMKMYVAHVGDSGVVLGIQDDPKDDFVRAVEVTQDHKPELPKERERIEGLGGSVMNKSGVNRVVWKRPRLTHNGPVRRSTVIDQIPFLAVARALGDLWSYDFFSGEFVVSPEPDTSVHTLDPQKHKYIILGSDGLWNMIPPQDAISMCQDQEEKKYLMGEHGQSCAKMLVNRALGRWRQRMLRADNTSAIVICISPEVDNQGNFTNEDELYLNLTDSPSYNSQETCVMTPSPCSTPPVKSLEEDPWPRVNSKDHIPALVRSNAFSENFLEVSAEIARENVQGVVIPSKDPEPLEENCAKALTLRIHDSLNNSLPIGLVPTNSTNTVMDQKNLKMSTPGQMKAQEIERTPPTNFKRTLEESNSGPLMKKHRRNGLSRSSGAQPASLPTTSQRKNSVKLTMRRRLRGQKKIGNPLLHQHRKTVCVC
Cytochrome P450 2D6 (Homo sapiens), sequence (P10635 whole entry, looked up): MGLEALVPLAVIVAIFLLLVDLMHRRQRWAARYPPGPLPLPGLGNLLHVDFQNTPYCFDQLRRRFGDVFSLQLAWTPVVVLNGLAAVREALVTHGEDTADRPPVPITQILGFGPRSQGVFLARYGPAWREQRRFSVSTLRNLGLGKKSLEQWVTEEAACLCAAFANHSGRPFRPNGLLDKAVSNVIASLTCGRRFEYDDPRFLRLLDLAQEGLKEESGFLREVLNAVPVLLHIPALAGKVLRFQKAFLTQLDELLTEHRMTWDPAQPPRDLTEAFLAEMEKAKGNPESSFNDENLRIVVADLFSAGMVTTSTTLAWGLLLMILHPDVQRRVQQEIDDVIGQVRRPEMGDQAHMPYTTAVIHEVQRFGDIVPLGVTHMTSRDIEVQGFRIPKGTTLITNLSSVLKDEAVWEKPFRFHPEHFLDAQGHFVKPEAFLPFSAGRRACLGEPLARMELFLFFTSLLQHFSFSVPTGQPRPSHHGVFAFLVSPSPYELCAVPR
Calcium and integrin-binding protein 1 (Homo sapiens), sequence (Q99828 whole entry, looked up): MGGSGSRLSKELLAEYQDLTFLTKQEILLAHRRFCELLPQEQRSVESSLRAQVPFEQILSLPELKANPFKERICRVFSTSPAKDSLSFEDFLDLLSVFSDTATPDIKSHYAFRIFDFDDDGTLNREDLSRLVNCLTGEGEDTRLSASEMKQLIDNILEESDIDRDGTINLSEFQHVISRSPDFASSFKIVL

Regarding `NCc1cccnc1`, the Potency result in test [1], in test [4] and in test [7] was “inactive” each time. Besides, the outcome in test [2], in test [3], in test [5] and in test [6] was inactive.

For the molecule `C[C@]12CC[C@H]3[C@@H](CCC4=CC(=O)CC[C@@H]43)[C@@H]1CC[C@@H]2O`, the Potency entry in test [1] and in test [4] was “inactive” each time. Also, the molecule was classed as inactive in test [2], in test [3], in test [5] and in test [6].

On to `CC(C)(C)OC(=O)c1ncn2c1[C@@H]1CCCN1C(=O)c1c(Br)cccc1-2`, for which the Potency entry in test [1] and in test [4] was “inactive” each time. Moreover, the outcome in test [2], in test [3] and in test [6] was inactive.

Take `CNC(C)Cc1ccc2c(c1)OCO2` (stereo not drawn): the Potency result in test [1] and in test [4] was “inactive” throughout. Further, the outcome in test [2], in test [3], in test [5] and in test [6] was inactive. The Potency in test [7] is 0.693 µM (active).

On to `CCCN(CCC)CCc1c[nH]c2ccccc12`, for which the Potency result in test [1] and in test [4] was “inactive” in each case. The result in test [2], in test [3], in test [5] and in test [6] was inactive. Besides, the Potency in test [7] is 0.394 µM (active).

As for `CCOC(=O)NC(O)C(Cl)(Cl)Cl` (stereo not drawn), the Potency result in test [1] and in test [4] was “inactive” throughout. Besides, the molecule was called inactive in test [2], in test [3], in test [5] and in test [6].

For `Cc1nc2ccccc2c(=O)n1-c1ccccc1Cl`, the Potency entry in test [1] and in test [4] was “inactive” each time. In addition, the outcome in test [2], in test [3] and in test [6] was inactive.

`CCC(OC(C)=O)C(CC(C)NC)(c1ccccc1)c1ccccc1` (stereo not drawn): the Potency result in test [1] and in test [4] was “inactive” throughout. Besides, the molecule was called inactive in test [2], in test [3] and in test [5]. Besides, the Potency in test [7] is 18 µM (active).

On to `CCOC(=O)C(c1c(O)c2ccccc2oc1=O)c1c(O)c2ccccc2oc1=O`, for which the Potency result in test [1], in test [4] and in test [7] was “inactive” throughout. Moreover, the outcome in test [2], in test [3], in test [5] and in test [6] was inactive.

Turning to `Sc1ccccc1Cl`, the Potency entry in test [1] and in test [4] was “inactive” throughout. Moreover, the outcome in test [2], in test [3] and in test [6] was inactive.

In the case of `COc1cc(C[C@@H](C)N)c(OC)cc1C`, the Potency result in test [1] and in test [4] was “inactive” in each case. Also, the outcome in test [2], in test [3], in test [5] and in test [6] was inactive. Further, the Potency in test [7] was 38.1 µM (active).
